In PubChem BioAssay (Tox21) one finds Potency data, which are given here for twelve compounds.

The nature of assay [1]: Human pregnane X receptor (PXR) small molecule agonists, qHTS cell viability counter screen (AID 1346977). Note: nearly all actives have a fitted effect of over 50% in size. An outline of the steps: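 Same-well viability read: CellTiter-Fluor added after 23 hr compound exposure, fluorescence measured 1 hr later. Cells were PXR-Luc HepG2 seeded at 2,000/well in 5% charcoal-stripped FBS medium, rested 5 hr before dosing at 37 C.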
Assay [2] is described as follows: Caspase-3/7 induction in HepG2 cells by small molecules, qHTS assay (AID 1346978). Note: nearly all actives have a fitted effect of over 15% in size. An outline of the steps: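 Caspase-3/7 induction was measured by Caspase-Glo 3/7 luminescence (30 min, room temperature) after a 17 hr compound exposure of wild-type HepG2 cells seeded at 2,000 per well and pre-incubated 5 hr.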
Assay [3] is described as follows: Caspase-3/7 induction in CHO-K1 cells by small molecules, qHTS assay (AID 1346980). Note: nearly all actives have a fitted effect of over 15% in size. An outline of the steps:
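Luminescent Caspase-Glo 3/7 read (30min, room temperature) quantified apoptosis induction. Cells were wild-type CHO-K1, treated with compound for 17hr at 37 C and 5% CO2.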

The nature of assay [4]: Caspase-3/7 induction in HepG2 cells by small molecules, qHTS cell viability counter screen (AID 1346981). Note: series mostly up to about 92 µM; nearly all actives have a fitted effect of over 30% in size. The procedure, abridged:
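Counter screen for cytotoxicity: HepG2 exposed 16 hr to compounds, then CellTiter-Fluor viability signal (fluorescence, 1 hr reagent incubation).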

Assay [5] deals with Nuclear receptor subfamily 1 group I member 2 (Homo sapiens) (UniProt O75469). Briefly: Human pregnane X receptor (PXR) small molecule agonists, qHTS assay (AID 1346982). Note: nearly all actives have a fitted effect of over 35% in size. Note: potency is the fitted concentration of half-maximal effect. The procedure, abridged:
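Luminescence (ONE-Glo, 30 min RT) after 24 hr compound exposure of PXR-Luc HepG2 cells; cells rested 5 hr post-plating in 5% charcoal-stripped FBS medium.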

Assay [6] concerns the target Cytochrome P450 2C19 (Homo sapiens) (UniProt P33261). The assay is described as follows: Cytochrome P450 Family 2 Subfamily C Member 19 (CYP2C19) small molecule antagonists: luciferase reporter qHTS assay (AID 1671197). Note: nearly all actives have a fitted effect of over 65% in size. Note: potency is the fitted concentration of half-maximal effect. An outline of the steps:
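Relative luminescence units recorded 20 min after the detection reagent stopped a 1 h, 37C CYP2C19 reaction on proluciferin substrate, which was started by NADPH regeneration following 10 min room-temperature compound preincubation; ketoconazole positive control.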

In assay [7] the target is Cytochrome P450 2C9 (Homo sapiens) (UniProt P11712). Briefly: Cytochrome P450 Family 2 Subfamily C Member 9 (CYP2C9) small molecule antagonists: luciferase reporter qHTS assay (AID 1671198). Note: nearly all actives have a fitted effect of over 50% in size. Note: potency is the fitted concentration of half-maximal effect. An outline of the steps:
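Enzyme-substrate mix preincubated with compound 10 min at room temperature; reaction started with NADPH regeneration solution, 1 h 37C. Luminescent luciferin product read after 20 min detection reagent.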

The target in assay [8] is Cytochrome P450 1A2 (Homo sapiens) (UniProt P05177). Briefly: Cytochrome P450 Family 1 Subfamily A Member 2 (CYP1A2) small molecule antagonists: luciferase reporter qHTS assay (AID 1671199). Note: nearly all actives have a fitted effect of over 50% in size. Note: potency is the fitted concentration of half-maximal effect. The procedure, abridged:
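Signal from luciferin formed by CYP1A2 from a proluciferin substrate is read as luminescence, expressed in relative luminescence units. Compounds sit with enzyme 10 min, NADPH-driven reaction runs 1 h, all at room temperature.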

The target in assay [9] is Cytochrome P450 3A4 (Homo sapiens) (UniProt P08684). Briefly: Cytochrome P450 Family 3 Subfamily A Member 4 (CYP3A4) small molecule antagonists: luciferase reporter qHTS assay (AID 1671201). Note: nearly all actives have a fitted effect of over 50% in size. Note: potency is the fitted concentration of half-maximal effect. The procedure, abridged: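 Recombinant human CYP3A4 converts a proluciferin substrate to luciferin over 1 h at room temperature after NADPH regeneration solution is added (compound preincubated 10 min); detection reagent stops reaction, luminescence read 20 min later as relative units.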

Assay [10] can be described thus: Caspase-3/7 induction in CHO-K1 cells by small molecules, qHTS cell viability counter screen (AID 1346979). Note: nearly all actives have a fitted effect of over 35% in size. The procedure, abridged:
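Cytotoxicity counter screen: CellTiter-Fluor added to compound-treated wild-type CHO-K1 cells at 16 h (37C, 5% CO2), fluorescence measured 1 h later; same wells as caspase-3/7 measurement.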

The target of assay [11] is Voltage-gated inwardly rectifying potassium channel KCNH2 (Homo sapiens) (UniProt Q12809). Briefly: Human Ether-a-go-go-Related Gene (hERG) channel small molecule antagonists: fluorescence cell-based qHTS assay (AID 1671200). The procedure, abridged:
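Thallium flux as potassium surrogate: FluxOR II dye loaded 1 h at room temperature into hERG-expressing U2OS cells, then stimulus buffer added after 10 min. Kinetic 480 nm excitation/540 nm emission read, 2 min.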

For assay [12], the target named is Cytochrome P450 2D6 (Homo sapiens) (UniProt P10635). Briefly: Cytochrome P450 Family 2 Subfamily D Member 6 (CYP2D6) small molecule antagonists: luciferase reporter qHTS assay (AID 1671196). Note: nearly all actives have a fitted effect of over 50% in size. Note: potency is the fitted concentration of half-maximal effect. An outline of the steps: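 Inhibition of CYP2D6 was gauged by loss of luminescence, since light produced tracks the luciferin generated from a proluciferin substrate. A 10 min room-temperature preincubation preceded 1 h NADPH-supported turnover.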

For assay [13], the target named is Nuclear receptor subfamily 1 group I member 2 (Rattus norvegicus) (UniProt Q9R1A7). Briefly: Rat pregnane X receptor (rPXR) activation by small molecules, qHTS assay (AID 1346983). Note: potency is the fitted concentration of half-maximal effect; nearly all actives have a fitted effect of over 20% in size. The note with it: rPXR luciferase reporter cells, One-Glo luminescence, 24 h; max activation: hits give high values. An outline of the steps: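 Luminescent readout (One-Glo luciferase, 30 min room temperature) followed 24 hr compound treatment at 37 C of rPXR cells plated 2,000 per well and preincubated 5hr; qHTS format with compounds delivered in DMSO.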

A number with no mark means an inactive call. Inconclusive results are not listed. Calls of active or inactive are those of the source. Calls come from the whole dose curve; as a rule, active = well fitted curve in the direction sought with a large enough effect in the repeat runs; inconclusive = weak or mixed curves; inactive = no such curve, though single readings can be large; an effect the other way counts as inactive or inconclusive.

Sequence of Cytochrome P450 2C19 (Homo sapiens) (P33261 whole entry, looked up): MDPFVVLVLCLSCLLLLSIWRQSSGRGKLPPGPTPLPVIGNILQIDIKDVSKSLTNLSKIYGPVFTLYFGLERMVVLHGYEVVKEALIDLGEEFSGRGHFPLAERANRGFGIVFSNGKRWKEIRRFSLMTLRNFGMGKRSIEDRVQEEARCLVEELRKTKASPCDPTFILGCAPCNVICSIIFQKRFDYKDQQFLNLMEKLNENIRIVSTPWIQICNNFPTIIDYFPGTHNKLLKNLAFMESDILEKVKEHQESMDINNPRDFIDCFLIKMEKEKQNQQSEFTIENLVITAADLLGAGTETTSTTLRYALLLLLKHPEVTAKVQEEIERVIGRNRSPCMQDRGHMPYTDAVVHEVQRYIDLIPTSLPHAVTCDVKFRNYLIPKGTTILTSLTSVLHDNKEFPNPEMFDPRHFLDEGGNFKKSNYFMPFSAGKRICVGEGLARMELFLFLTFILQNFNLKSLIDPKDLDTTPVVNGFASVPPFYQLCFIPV
Sequence of Cytochrome P450 2D6 (Homo sapiens) (P10635 whole entry, looked up): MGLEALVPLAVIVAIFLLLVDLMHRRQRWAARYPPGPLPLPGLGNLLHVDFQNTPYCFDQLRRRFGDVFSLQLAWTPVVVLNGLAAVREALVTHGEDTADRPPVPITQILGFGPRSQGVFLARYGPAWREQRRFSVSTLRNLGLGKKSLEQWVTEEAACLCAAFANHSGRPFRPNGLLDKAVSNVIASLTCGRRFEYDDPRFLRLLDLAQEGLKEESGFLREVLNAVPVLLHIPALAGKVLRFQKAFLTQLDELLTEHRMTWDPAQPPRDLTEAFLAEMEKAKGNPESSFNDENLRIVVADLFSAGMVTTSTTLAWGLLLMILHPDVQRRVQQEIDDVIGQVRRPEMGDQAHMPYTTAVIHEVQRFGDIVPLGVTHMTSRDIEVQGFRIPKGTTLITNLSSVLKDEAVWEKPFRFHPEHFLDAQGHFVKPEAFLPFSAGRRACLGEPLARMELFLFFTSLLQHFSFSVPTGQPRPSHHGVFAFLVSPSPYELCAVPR
Sequence of Nuclear receptor subfamily 1 group I member 2 (Homo sapiens) (O75469 whole entry, looked up): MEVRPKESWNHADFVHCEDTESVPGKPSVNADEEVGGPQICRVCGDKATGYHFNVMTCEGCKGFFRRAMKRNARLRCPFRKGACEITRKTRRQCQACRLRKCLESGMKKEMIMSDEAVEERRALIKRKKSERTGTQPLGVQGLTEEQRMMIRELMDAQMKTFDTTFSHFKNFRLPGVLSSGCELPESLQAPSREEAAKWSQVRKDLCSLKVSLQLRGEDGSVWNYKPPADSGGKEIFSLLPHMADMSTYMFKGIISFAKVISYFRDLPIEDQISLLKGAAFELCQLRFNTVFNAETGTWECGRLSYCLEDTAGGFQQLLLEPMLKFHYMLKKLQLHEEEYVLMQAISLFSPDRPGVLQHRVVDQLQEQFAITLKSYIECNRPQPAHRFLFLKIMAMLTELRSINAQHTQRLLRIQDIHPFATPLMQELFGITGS
Sequence of Voltage-gated inwardly rectifying potassium channel KCNH2 (Homo sapiens) (Q12809 whole entry, looked up): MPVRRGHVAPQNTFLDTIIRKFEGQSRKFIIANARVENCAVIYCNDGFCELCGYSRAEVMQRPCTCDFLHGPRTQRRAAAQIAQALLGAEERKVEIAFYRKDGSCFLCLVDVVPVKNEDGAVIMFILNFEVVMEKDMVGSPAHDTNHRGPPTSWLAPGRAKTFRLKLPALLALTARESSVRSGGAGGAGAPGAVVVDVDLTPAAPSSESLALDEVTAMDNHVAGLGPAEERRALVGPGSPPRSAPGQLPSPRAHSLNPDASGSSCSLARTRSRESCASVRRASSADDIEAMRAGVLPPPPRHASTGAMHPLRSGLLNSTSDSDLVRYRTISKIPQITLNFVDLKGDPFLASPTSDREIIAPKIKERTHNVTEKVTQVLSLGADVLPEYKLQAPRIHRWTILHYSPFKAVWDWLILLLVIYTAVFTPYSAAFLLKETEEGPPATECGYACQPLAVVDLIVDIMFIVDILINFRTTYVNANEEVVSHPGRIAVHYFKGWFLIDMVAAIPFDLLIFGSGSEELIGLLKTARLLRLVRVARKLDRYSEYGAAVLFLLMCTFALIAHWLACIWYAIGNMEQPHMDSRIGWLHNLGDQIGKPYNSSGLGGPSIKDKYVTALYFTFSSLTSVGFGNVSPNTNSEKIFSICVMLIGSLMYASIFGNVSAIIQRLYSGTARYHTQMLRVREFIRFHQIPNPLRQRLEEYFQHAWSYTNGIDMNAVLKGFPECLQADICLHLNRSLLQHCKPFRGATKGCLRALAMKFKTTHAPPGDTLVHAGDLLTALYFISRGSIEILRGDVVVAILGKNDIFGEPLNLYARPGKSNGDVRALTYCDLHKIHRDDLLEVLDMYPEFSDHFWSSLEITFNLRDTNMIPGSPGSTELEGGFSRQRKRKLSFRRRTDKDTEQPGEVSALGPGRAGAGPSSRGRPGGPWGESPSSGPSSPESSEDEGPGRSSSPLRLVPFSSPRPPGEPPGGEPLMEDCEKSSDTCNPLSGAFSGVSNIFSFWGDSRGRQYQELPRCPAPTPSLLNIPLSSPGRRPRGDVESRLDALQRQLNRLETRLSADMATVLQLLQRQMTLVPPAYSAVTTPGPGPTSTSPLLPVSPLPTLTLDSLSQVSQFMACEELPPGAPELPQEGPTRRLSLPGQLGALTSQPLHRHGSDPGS
Sequence of Cytochrome P450 1A2 (Homo sapiens) (P05177 whole entry, looked up): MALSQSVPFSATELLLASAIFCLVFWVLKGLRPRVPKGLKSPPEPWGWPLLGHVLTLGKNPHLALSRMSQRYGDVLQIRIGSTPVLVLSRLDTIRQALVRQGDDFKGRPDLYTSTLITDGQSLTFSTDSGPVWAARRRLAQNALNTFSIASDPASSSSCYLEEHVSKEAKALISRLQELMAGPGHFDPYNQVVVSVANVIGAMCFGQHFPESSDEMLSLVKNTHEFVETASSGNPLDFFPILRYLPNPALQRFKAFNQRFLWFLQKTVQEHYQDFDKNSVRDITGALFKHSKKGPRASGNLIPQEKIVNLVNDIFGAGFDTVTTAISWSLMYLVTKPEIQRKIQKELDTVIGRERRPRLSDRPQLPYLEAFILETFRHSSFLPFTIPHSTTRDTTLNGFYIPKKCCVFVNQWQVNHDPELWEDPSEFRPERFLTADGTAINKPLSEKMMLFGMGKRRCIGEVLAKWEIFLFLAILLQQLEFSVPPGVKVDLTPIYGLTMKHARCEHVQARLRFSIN
Sequence of Cytochrome P450 2C9 (Homo sapiens) (P11712 whole entry, looked up): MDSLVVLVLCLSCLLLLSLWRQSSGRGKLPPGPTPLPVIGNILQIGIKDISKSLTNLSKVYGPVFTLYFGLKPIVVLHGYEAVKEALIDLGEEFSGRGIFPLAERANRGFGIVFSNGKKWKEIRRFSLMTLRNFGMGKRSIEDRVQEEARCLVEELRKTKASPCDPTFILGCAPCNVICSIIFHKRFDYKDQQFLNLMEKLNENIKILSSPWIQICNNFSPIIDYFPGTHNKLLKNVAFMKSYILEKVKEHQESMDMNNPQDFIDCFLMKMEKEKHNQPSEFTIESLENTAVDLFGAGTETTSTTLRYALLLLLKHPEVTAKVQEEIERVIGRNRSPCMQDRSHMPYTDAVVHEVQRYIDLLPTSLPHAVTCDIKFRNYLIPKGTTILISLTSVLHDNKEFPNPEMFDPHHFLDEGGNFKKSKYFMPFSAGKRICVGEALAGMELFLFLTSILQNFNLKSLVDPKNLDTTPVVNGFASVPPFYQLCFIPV
Sequence of Cytochrome P450 3A4 (Homo sapiens) (P08684 whole entry, looked up): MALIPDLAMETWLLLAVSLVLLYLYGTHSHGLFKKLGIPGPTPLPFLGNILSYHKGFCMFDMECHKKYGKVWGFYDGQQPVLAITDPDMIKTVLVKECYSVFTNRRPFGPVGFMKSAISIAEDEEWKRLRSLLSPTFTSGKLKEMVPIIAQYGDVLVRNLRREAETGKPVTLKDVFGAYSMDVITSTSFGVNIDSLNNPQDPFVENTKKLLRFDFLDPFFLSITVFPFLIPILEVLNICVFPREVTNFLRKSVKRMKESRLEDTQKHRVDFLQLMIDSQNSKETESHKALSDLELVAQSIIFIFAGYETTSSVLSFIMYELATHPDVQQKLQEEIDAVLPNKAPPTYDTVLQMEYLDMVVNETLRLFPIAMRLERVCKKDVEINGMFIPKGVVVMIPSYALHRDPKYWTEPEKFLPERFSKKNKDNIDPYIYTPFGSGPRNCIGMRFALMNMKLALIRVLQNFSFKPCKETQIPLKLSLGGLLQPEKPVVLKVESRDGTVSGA
Sequence of Nuclear receptor subfamily 1 group I member 2 (Rattus norvegicus) (Q9R1A7 whole entry, looked up): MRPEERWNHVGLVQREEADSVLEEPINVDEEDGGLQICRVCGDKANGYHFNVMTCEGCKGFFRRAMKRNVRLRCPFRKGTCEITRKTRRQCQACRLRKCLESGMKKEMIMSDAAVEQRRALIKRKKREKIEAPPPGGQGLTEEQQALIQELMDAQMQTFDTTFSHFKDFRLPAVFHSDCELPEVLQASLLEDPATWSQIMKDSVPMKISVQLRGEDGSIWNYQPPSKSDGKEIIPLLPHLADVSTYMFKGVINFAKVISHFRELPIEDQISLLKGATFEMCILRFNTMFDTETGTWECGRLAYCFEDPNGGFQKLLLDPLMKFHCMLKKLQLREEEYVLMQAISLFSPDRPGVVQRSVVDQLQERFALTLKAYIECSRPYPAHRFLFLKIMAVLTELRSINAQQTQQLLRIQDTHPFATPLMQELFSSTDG

For `CCc1ccc2c(c1)C(=O)c1ccccc1C2=O`, the Potency entry in assay [1], in assay [2], in [3] and in assay [4] was “inactive” throughout. For the same compound, the Potency in assay [5] is 21.7 µM (active); in assay [6], 11.2 µM (active); in [7] it was 10 µM (active); in assay [8], 2.24 µM (active); in assay [9], 17.8 µM (active).

For `C(/C=C/C=C/Nc1ccccc1)=Nc1ccccc1`, the Potency entry in assay [1], in assay [2], in assay [10], in assay [3], in assay [6] and in assay [11] was “inactive” throughout.

For the compound `COc1ccc(/C(C)=C/C(=O)O)c(OC)c1`, the Potency entry in assay [1], in assay [2], in assay [3], in [4], in assay [5] and in assay [6] was “inactive” each time. Moreover, the Potency result in assay [7] and in assay [11] was “inactive” throughout.

With `CC(Cc1ccccc1)(NC(=O)CN)c1ccccc1` (configuration not stated), the Potency result in assay [1], in assay [2], in assay [10], in assay [3] and in assay [11] was “inactive” each time.

On to `CC(C)NC(=O)c1ccccc1N`, for which the Potency result in [1], in assay [2], in [3], in assay [4], in assay [5] and in assay [12] was “inactive” in each case. The Potency result in [6] and in assay [11] was “inactive” each time.

In the case of `CCCCC(CC)COCCC#N` (configuration not stated), the Potency result in assay [1], in assay [2], in assay [3], in assay [4], in [5] and in assay [12] was “inactive” in each case. Moreover, the Potency entry in [6], in [8] and in assay [11] was “inactive” throughout.

For the compound `C=Cc1ccc(C=C)cc1`, the Potency result in assay [1], in [2], in [3], in assay [4], in assay [5] and in assay [12] was “inactive” each time. The Potency entry in assay [7], in [8] and in assay [11] was “inactive” throughout.

In the case of `CCCc1nc(C)c2c(=O)[nH]c(-c3cc(S(=O)(=O)N4CCN(CC)CC4)ccc3OCC)nn12`, the Potency entry in assay [1], in assay [2], in assay [10], in [3], in [12] and in [6] was “inactive” in each case. The Potency entry in assay [11] was “inactive”. The Potency in [13] was 3.55 µM (active).

Take `CCCCOC(=O)CC#N`: the Potency entry in assay [1], in assay [2], in assay [3], in assay [4] and in assay [5] was “inactive” each time. The Potency was 5.27 µM (active) in [12], 7.44 µM (active) in [6] and 7.44 µM (active) in assay [8].

Regarding `C=C(C)C(=O)OCCCCCCCCCCOC(=O)C(=C)C`, the Potency result in assay [1], in assay [2], in assay [3], in [4], in [5] and in assay [6] was “inactive” in each case. Moreover, the Potency entry in [9] was “inactive”. For the same compound, the Potency is 35.6 µM (active) in assay [12] and 44.8 µM (active) in assay [8].

For `COc1ccnc2c1CCCCC2S(=O)c1nc2ccccc2[nH]1` (configuration not stated), the Potency result in assay [1], in assay [2], in [3], in assay [4] and in assay [11] was “inactive” each time. Besides, the Potency in [5] was 29.8 µM (active); in assay [12] it was 0.436 µM (active); in assay [6], 8.71 µM (active); in assay [7], 12.3 µM (active); in assay [8], 13.8 µM (active).

In the case of `COC(=O)c1cc(Cl)ccc1[N+](=O)[O-]`, the Potency entry in assay [1], in assay [2], in assay [10], in assay [3], in assay [7] and in assay [11] was “inactive” each time. Also, the Potency in assay [6] was 79.6 µM (active); in assay [8], 7.96 µM (active).
